In assay [1] the target is Tyrosine-protein kinase ABL1 (Homo sapiens) (UniProt P00519). The settings on record: at 1 µM.
The target is the same in assay [2]. The settings on record: at 10 µM.
The target of assay [3] is Tyrosine-protein kinase ABL2 (Homo sapiens) (UniProt P42684). The settings on record: at 1 µM.
Assay [4] has the same target. The settings on record: at 10 µM.
Assay [5] concerns the target T1, Aurora kinase A (Homo sapiens) (UniProt O14965).
T1 sequence (whole entry): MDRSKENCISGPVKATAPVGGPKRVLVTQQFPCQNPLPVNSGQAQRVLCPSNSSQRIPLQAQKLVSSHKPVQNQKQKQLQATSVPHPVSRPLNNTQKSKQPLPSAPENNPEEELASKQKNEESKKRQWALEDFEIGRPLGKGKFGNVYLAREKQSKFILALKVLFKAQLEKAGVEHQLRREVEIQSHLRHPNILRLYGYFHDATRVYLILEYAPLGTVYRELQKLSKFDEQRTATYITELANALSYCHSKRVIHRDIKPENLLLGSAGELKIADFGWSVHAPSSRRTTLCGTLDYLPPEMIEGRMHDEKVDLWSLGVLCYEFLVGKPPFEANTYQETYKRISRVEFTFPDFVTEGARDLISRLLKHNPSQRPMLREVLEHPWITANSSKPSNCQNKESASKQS
To be noted: at 1 µM.

The target in assay [6] is T1, Aurora kinase A (Homo sapiens). The settings on record: at 10 µM.
Assay [7] addresses Aurora kinase B (Homo sapiens) (UniProt Q96GD4). To be noted: at 1 µM.
Assay [8] shares this target. To be noted: at 10 µM.
The target in assay [9] is T2, Aurora kinase C (Homo sapiens) (UniProt Q9UQB9).
T2 sequence (whole entry): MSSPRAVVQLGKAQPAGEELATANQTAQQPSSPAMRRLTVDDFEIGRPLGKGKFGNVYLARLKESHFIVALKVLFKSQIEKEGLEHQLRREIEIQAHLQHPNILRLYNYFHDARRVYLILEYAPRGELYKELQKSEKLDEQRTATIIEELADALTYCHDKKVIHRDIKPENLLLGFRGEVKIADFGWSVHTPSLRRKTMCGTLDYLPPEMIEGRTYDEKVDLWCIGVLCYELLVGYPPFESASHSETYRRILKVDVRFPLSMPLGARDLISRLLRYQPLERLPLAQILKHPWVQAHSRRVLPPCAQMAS
The settings on record: at 1 µM.

Assay [10] deals with T2, Aurora kinase C (Homo sapiens). The settings on record: at 10 µM.
Assay [11] deals with Tyrosine-protein kinase receptor UFO (Homo sapiens) (UniProt P30530). To be noted: at 1 µM.
The target is the same in assay [12]. The settings on record: at 10 µM.
For assay [13], the target named is Tyrosine-protein kinase BTK (Homo sapiens) (UniProt Q06187). To be noted: at 1 µM.
Assay [14] shares this target. To be noted: at 10 µM.
For assay [15], the target named is Tyrosine-protein kinase Blk (Homo sapiens) (UniProt P51451). To be noted: at 1 µM.
For assay [16] the target is unchanged. To be noted: at 10 µM.
In assay [17] the target is Protein-tyrosine kinase 6 (Homo sapiens) (UniProt Q13882). To be noted: at 1 µM.
For assay [18] the target is unchanged. To be noted: at 10 µM.
In assay [19] the target is T3, Mitogen-activated protein kinase kinase kinase 5 (Homo sapiens) (UniProt Q99683).
T3 sequence (whole entry): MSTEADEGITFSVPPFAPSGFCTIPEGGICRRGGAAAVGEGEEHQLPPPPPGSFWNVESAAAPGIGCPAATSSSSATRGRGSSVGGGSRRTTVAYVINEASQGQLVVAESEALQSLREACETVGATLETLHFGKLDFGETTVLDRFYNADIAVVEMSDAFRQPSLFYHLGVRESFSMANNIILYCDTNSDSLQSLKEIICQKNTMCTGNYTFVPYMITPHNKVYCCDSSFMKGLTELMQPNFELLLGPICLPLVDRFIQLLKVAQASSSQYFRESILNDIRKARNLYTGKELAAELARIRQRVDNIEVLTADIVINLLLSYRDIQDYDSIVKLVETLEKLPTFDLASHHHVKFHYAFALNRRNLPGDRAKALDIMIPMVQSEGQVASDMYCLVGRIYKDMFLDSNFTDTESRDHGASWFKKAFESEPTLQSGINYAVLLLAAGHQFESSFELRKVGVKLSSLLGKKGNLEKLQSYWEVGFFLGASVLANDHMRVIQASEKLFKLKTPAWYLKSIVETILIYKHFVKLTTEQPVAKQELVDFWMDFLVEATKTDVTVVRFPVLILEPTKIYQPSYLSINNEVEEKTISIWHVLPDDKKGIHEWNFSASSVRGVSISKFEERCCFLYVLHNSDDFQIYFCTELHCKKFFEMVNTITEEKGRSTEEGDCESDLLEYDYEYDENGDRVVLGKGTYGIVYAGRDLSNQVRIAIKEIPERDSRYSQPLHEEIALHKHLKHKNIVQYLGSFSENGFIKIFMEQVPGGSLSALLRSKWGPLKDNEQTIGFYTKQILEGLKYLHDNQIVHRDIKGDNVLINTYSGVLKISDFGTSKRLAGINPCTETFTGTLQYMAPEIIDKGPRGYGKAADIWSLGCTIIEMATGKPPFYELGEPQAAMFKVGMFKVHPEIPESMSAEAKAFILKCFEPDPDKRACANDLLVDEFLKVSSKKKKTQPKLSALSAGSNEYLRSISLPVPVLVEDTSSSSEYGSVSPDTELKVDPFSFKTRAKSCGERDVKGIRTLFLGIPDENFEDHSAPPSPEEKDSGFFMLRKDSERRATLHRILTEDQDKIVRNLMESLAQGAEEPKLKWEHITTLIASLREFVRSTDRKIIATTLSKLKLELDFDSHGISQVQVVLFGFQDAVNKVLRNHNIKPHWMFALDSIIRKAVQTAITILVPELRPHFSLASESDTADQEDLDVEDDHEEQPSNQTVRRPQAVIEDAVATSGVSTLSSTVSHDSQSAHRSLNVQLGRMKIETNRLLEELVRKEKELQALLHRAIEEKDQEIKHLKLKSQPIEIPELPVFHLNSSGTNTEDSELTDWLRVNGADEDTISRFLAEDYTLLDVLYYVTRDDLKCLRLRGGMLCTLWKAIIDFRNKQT
The settings on record: at 10 µM.

SMILES strings stand for the structures.

Drawing on ChEMBL document CHEMBL2218924, “A broad activity screen in support of a chemogenomic map for kinase signalling research and drug discovery” (Biochem J, 2013), this text covers residual activity for ten compounds.

Chain of Tyrosine-protein kinase Blk (Homo sapiens) (P51451 2-505 limits assumed): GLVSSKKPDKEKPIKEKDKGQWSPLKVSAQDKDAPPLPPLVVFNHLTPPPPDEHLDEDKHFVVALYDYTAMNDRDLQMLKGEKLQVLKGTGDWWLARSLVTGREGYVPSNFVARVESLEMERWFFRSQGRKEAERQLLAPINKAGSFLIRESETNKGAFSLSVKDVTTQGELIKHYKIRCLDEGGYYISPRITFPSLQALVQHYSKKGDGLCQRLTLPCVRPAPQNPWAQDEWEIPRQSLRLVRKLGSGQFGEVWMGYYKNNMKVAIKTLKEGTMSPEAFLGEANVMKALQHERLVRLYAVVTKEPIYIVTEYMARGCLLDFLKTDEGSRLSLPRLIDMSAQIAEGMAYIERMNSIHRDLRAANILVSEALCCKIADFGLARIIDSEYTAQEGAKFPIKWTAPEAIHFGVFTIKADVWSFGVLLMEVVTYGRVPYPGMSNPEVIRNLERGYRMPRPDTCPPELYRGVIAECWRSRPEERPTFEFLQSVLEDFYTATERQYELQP
Chain of Tyrosine-protein kinase receptor UFO (Homo sapiens) (P30530 whole entry): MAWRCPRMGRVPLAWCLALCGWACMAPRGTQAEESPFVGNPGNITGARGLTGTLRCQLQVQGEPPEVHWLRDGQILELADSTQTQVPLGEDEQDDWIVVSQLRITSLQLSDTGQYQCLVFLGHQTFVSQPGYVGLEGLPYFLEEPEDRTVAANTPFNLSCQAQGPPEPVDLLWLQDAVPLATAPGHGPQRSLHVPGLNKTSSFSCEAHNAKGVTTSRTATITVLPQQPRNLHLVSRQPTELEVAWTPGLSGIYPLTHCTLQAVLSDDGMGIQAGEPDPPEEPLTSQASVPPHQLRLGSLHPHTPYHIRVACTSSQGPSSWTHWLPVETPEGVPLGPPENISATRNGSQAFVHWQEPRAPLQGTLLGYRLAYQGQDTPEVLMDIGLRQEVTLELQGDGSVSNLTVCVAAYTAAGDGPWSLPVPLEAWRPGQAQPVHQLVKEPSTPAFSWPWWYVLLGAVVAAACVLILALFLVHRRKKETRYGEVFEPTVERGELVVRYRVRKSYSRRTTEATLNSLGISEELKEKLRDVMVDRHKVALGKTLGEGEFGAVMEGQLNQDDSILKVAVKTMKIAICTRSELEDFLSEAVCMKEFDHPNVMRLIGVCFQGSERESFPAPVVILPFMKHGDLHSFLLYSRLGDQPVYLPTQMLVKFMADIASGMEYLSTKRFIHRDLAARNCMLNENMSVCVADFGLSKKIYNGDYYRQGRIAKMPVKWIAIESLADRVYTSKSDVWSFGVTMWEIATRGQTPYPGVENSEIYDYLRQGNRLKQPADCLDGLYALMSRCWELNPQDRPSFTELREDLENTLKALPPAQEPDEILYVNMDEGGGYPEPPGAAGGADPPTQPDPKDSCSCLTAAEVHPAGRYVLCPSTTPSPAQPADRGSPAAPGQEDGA
Chain of Tyrosine-protein kinase ABL1 (Homo sapiens) (P00519 whole entry): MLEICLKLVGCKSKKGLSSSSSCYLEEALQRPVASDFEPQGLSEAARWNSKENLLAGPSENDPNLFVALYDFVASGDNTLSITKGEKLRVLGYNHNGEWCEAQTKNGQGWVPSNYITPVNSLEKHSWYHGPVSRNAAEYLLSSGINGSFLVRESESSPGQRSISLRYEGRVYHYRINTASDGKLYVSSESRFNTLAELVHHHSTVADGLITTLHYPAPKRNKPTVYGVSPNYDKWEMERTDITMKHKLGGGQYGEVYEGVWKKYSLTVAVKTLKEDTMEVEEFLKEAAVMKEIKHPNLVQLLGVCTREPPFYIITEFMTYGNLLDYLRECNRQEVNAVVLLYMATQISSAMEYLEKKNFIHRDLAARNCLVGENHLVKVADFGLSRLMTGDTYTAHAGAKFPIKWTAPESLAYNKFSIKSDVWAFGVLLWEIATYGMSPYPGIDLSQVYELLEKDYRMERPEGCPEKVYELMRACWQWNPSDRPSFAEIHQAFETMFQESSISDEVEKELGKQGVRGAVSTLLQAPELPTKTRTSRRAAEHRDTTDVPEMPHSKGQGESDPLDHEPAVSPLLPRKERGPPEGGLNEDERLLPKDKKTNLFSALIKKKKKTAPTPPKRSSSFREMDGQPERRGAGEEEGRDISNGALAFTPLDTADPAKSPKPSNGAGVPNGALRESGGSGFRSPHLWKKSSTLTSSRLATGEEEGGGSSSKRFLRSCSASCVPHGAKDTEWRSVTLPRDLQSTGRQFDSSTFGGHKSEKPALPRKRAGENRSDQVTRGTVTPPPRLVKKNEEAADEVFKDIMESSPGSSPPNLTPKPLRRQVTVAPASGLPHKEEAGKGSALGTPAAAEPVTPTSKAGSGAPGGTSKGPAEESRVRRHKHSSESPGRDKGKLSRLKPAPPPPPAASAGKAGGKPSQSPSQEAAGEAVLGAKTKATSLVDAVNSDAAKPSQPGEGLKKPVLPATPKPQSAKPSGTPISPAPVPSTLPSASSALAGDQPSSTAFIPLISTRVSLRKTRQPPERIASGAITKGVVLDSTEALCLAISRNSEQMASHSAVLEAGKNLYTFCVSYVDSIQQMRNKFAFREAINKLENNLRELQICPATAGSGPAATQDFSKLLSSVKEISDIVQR
Chain of Tyrosine-protein kinase ABL2 (Homo sapiens) (P42684 whole entry): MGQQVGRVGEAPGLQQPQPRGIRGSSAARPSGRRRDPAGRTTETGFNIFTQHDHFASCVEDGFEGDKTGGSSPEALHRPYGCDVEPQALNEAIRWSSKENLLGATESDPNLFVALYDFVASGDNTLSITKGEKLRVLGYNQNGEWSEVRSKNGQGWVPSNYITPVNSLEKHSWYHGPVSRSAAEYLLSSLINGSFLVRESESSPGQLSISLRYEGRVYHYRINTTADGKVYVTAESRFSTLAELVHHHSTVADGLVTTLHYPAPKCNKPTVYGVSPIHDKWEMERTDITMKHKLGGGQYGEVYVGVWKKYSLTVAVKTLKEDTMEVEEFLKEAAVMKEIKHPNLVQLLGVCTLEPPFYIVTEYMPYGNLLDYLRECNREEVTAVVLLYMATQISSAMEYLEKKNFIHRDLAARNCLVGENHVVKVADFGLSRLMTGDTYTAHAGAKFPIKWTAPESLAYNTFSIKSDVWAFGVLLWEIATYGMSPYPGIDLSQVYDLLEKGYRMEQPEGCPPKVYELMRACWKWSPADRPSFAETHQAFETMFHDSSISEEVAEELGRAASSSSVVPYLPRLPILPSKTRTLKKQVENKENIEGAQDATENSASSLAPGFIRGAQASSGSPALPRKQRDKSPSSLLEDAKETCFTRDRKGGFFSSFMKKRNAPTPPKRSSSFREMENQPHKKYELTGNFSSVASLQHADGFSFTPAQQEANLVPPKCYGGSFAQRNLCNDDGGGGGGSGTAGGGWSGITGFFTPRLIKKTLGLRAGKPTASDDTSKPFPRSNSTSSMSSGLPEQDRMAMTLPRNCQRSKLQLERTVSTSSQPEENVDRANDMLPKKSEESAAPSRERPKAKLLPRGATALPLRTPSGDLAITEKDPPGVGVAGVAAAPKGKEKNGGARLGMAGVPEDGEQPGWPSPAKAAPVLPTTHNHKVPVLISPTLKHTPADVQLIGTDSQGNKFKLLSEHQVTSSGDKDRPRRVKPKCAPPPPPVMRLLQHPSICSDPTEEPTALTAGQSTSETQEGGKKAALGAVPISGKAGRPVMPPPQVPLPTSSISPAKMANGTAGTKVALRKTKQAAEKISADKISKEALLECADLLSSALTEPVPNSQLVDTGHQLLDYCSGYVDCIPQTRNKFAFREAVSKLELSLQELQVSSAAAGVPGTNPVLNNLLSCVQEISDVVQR
Chain of Aurora kinase B (Homo sapiens) (Q96GD4 whole entry): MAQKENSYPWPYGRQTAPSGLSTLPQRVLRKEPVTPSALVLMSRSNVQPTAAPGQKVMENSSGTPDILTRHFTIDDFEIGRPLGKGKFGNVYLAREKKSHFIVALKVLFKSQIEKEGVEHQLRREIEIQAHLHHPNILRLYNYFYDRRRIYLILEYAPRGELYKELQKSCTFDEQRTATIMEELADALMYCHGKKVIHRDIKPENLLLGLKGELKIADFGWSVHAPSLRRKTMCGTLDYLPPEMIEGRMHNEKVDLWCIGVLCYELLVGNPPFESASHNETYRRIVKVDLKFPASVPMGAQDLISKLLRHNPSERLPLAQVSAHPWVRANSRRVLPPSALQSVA
Chain of Tyrosine-protein kinase BTK (Homo sapiens) (Q06187 whole entry): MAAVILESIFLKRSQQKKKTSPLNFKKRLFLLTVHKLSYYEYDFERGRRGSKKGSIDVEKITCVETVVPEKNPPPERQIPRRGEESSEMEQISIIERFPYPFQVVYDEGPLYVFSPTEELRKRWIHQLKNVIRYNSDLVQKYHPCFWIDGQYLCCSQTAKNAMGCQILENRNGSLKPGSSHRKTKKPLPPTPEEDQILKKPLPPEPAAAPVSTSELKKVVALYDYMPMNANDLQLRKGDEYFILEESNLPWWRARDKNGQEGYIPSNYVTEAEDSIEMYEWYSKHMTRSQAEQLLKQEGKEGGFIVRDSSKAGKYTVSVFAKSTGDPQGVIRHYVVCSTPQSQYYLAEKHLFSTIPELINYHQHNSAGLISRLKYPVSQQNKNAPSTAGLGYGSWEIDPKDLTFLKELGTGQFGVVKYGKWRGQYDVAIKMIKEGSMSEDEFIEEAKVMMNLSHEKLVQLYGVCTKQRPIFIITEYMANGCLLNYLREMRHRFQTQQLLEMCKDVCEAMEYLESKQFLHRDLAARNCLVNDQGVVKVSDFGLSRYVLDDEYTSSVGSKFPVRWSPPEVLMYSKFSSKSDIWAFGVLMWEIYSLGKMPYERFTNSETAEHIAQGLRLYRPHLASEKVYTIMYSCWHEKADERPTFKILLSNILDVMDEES

Regarding `O=C(c1cc2cc(O)ccc2[nH]1)c1cc2cc(O)ccc2[nH]1`, the residual activity is 11% in [1]; -6% in assay [2]; 27% in [3]; 4% in [4]; 23% in assay [5]; 6% in assay [6]. In addition, the residual activity in assay [7] is 9%; in assay [8], -1%; in assay [9], 61%; in assay [10], 24%; in assay [11], 50%; in [12], 15%. Besides, the residual activity came out at 78% in [13], 34% in assay [14], 6% in assay [15] and 1% in assay [16].
`CN(C)S(=O)(=O)c1ccc2c(c1)/C(=C/c1cc3c([nH]1)CCCC3)C(=O)N2`: the residual activity in assay [1] worked out at 77%; in assay [2], 72%; in assay [3] it was 114%; in assay [4], 75%; in assay [5] it was 36%; in assay [6], 13%. The residual activity was -1% in assay [7]; 1% in [8]; 75% in [9]; 52% in assay [10]; 51% in [11]; 36% in assay [12]. Also, the residual activity in assay [17] is 98%; in [18], 94%; in assay [13], 91%; in [14], 50%; in [15] it was 10%; in assay [16], 2%.
As for `N#C/C(=C\c1ccc(O)c(O)c1)C(=O)NCc1ccccc1`, the residual activity in assay [12] came to 77%; in assay [15], 104%.
Take `CC(C)N(CCC(=O)c1ccc2ccccc2c1)Cc1ccccc1`: the residual activity in [8] worked out at 83%; in assay [9], 76%; in assay [10], 61%; in [11], 69%; in assay [12], 74%.
`CCCC(=O)Oc1ccc2[nH]c(C(=O)c3cc4ccccc4[nH]3)cc2c1`: the residual activity was determined as 102% in [1]; 96% in assay [2]; 71% in assay [5]; 124% in assay [7]; 47% in assay [8]; 104% in assay [9]. The residual activity in assay [10] is 84%; in assay [11], 81%; in assay [12], 80%; in assay [17] it was 101%; in assay [18] it was 107%; in assay [13], 94%. Also, the residual activity stood at 70% in assay [15] and 64% in assay [16].
On to `COc1ccc(Cl)cc1NC(=O)Nc1cc(C)nc2ccccc12`, for which the residual activity in assay [1] was 87%; in assay [2] it was 145%; in assay [5], 89%; in assay [6], 136%; in assay [11], 98%; in assay [12] it was 88%. The residual activity in [16] was found to be 78%.
For `CC(C)(C)c1nc2c3ccc(F)cc3c3c(=O)[nH]ccc3c2[nH]1`, the residual activity in [19] is 35%; in [4], 100%; in assay [5], 13%; in assay [6] it was 25%; in [7] it was 1%; in assay [8], -1%. Also, the residual activity is 11% in assay [9]; 7% in assay [10]; 40% in assay [11]; 59% in assay [12]; 71% in assay [13]; 59% in assay [14].
Take `NC(=O)c1ccc(-c2nc(-c3ccc4c(c3)OCCO4)c(-c3ccccn3)[nH]2)cc1`: the residual activity in [19] turned out to be 96%; in assay [2] it was 92%; in assay [4], 83%; in [7], 89%; in assay [8], 70%; in assay [9] it was 84%. For the same compound, the residual activity in assay [10] is 90%; in [11], 77%; in assay [12] it was 85%; in assay [15], 88%; in assay [16] it was 85%.
Take `O=c1c(-c2ccc(F)cc2)c(-c2ccncc2)[nH]n1-c1ccc(Cl)cc1`: the residual activity turned out to be 119% in assay [19]; 68% in assay [2]; 53% in [4]; 59% in assay [17]; 7% in assay [18]; 101% in assay [15]. Also, the residual activity in assay [16] was determined as 74%.
`O=C1Cc2c([nH]c3ccc([N+](=O)[O-])cc23)-c2ccccc2N1`: the residual activity in assay [19] is 105%; in [1] it was 47%; in assay [3] it was 81%; in assay [4] it was 76%; in assay [6] it was 105%; in assay [7] it was 48%. The residual activity in assay [8] is 22%; in [17], 111%; in assay [18], 107%; in assay [15], 29%; in assay [16] it was 33%.
